# Screening data: PubChem, several laboratories
# Sampled rows, rich in hits. Any-hit rate of the full collection: about 1.3%.
# sEH inhibitor = soluble epoxide hydrolase (human) inhibition; recombinant human sEH enzymatic activity assay; 91,000 tested, 0.34% active; inhibition, % at 2 µM; in the data active means inhibition above about 80%
# BAP1 block = inhibitors of human BAP1 deubiquitinase | recombinant BAP1, Ub-AMC hydrolysis fluorescence kinetic; hits give low values | Q92560 | calls only at 20 µM | 72,000 tested, 0.48% active;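 active means activity remaining at or below 50% of control, provided the compound also passes the data quality filters; inactive means the rest, including low values that fail the filters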;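 further: 100% = DMSO wells rate and 0% = substrate alone blank rate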
# sEH activator = increases human soluble epoxide hydrolase activity | P34913 | purified human sEH enzymatic activity, activator screen | activation, % at 2 µM | 91,000 tested, 0.04% active | AID 717; in the data active means activation above about 37%
# PLAP activator = human PLAP activation; 96,000 tested, 1.2% active; purified PLAP enzyme, luminescent substrate read-out; hits give high values; P05187; activation fold at 20 µM; in the data active means activation fold above about 2
# BAP1 inh confirm = confirmation of human BAP1 enzyme inhibitors | shares compounds with BAP1 block | purified BAP1, Ub-ethyl ester hydrolysis, HPLC; hits give low values | % of control activity, % at 20 µM | 310 tested, 8% active;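 active means percent of control activity at or below 60%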
# Numbers without * were called inactive; i = inactive; . = no result shown; + = active, no number.
SMILES,sEH inhibitor,BAP1 block,sEH activator,PLAP activator,BAP1 inh confirm
Cc1ccccc1N1CCN(Cc2c(C#N)c3ccccc3n2C)CC1,-7,+,8,1,74
Nc1ccc(N2CCN(CCO)CC2)cc1,.,i,.,.,.
O=C(O)CC(NS(=O)(=O)c1ccc(F)cc1)c1ccccc1 (stereo not given),.,i,.,.,.
COc1ccc2ccccc2c1C(O)c1nccn1C (stereo not given),-10,i,11,2*,.
Cn1nc(-c2ccc(Cl)cc2)c2cc(C(=O)NC3CC3)sc21,17,+,-17,1,155
Cc1ccc(-n2nnnc2SCC(=O)Nc2ccc3c(c2)OCCO3)cc1C,32,.,-30,.,.
O=C(CSc1nnc(COc2ccc3c(c2)CCCC3)o1)Nc1ccc(F)cc1,9,+,-8,1.3,93
CCc1nc2c(cnn2-c2ccc(Cl)cc2)c(=O)n1-c1ccc(OC)cc1,.,+,.,1.2,89
COc1cc2c(cc1NC(=O)c1ccccc1F)oc1ccccc12,.,i,.,.,.
COC(=O)c1c(NC(=O)CSc2ncnc3c2cnn3-c2ccccc2Cl)sc2c1CCCC2,3,.,-3,.,.
COc1ccc(OC)c(C2CC(=O)N3CN(c4cccc(Cl)c4C)CSC3=C2C#N)c1 (stereo not given),7,+,-8,1.1,104
O=C(O)COCC(=O)Nc1ccc2c(c1)CCC2,-6,i,6,1,.
CCOC(=O)c1c(NC(=O)c2cccs2)sc(C)c1CC,.,+,.,1.1,59*
